Assay outcomes deposited in PubChem BioAssay by National Center for Advancing Translational Sciences (NCATS).
FMDV antiviral: blocks foot and mouth disease virus. AID 1159524. 1.2% of 410,000 active. FMDV antiviral cell-based qHTS. Potency, µM (highest dose often 57.9 µM), inactives show at the top dose activity change, negative = inhibition, most hits filed as inhibitors; calls by dose curve; tested in HEK293T cells; further: read-out not given here; potency means the concentration at half of the fitted maximal effect; on the % scale 0 is the no-effect control and ±100 the full control effect; nearly all actives have a fitted effect of over 45% in size
HCV inh: blocks hepatitis C virus. AID 651820. 3.4% of 340,000 active. Potency, µM (titrated, usually from 41.8 µM), without a hit: top-dose activity change, negative = inhibition, most hits filed as inhibitors. Huh7.5.1 HCVcc-Cre infection, luciferase reporter, 44 h; further: potency means the concentration at half of the fitted maximal effect; on the % scale 0 is the no-effect control and ±100 the full control effect
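Antiviral activity was scored by luciferase reporter output from cells infected with HCVcc-Cre (~0.5 moi) in presence of compound, 44 h infection period, cells seeded 1,000/well 4 h prior.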
HCMV antiviral: human cytomegalovirus inhibition | HFF cells, HCMV-luciferase reporter, 72 h; active compounds read low | activity change, negative = inhibition, % at 57.5 µM | 4.5% of 410,000 active | AID 1259415; in the data active means activity change below about -60%; inconclusive means no clear call, values can overlap the other calls; inactive means above about -39%; further: on the % scale 0 is the no-effect control and ±100 the full control effect
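Two-dose cell screen: HFF monolayers treated with compounds and infected with luciferase-expressing HCMV at 1 PFU/cell, 72 h at 37C, then lysed for luciferase measurement.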
LASV entry inh: Lassa virus entry inhibition; AID 540256; 1.2% of 300,000 active; Lassa virus pseudotype entry inhibition, cell reporter; Potency, µM (highest dose often 37.9 µM), inactives show at the highest dose activity change, negative = inhibition, most hits filed as inhibitors; calls by dose curve; tested in HEK293 cells; further: potency means the concentration at half of the fitted maximal effect; on the % scale 0 is the no-effect control and ±100 the full control effect; nearly all actives have a fitted effect of over 50% in size
Marburg entry inh: inhibitors of Marburg virus binding or cell entry; 1.8% of 300,000 active; AID 540276; Potency, µM (series often up to 37.8 µM), for inactives: at the highest dose activity change, negative = inhibition, most hits filed as inhibitors; Marburg virus pseudotyped entry inhibition, cell reporter; calls by dose curve; tested in HEK293 cells; further: potency means the concentration at half of the fitted maximal effect; on the % scale 0 is the no-effect control and ±100 the full control effect
HCV confirm: HCV inhibition, cherry-pick confirmation; shares compounds with HCV inh; Potency, µM (top dose mostly 41.8 µM), inactives show top-dose activity, negative = inhibition, hits mostly inhibitors; AID 720575; HCVcc-Cre infectious virus cell assay, luciferase, inhibition; 78% of 640 active; further: potency means the concentration at half of the fitted maximal effect; nearly all actives have a fitted effect of over 80% in size
HCV host tox: host cell cytotoxicity counter-screen for HCV inhibitors. shares compounds with HCV inh. HCV host cell line cytotoxicity counterscreen. Potency, µM (highest dose often 41.8 µM), for the others: at the top dose activity change, negative = cytotoxicity, hits mostly inhibitors. 22% of 640 active. AID 720576;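 further: potency means the concentration at half of the fitted maximal effect; 44 h compound exposure; on the % scale 0 is the no-effect control and ±100 the full control effect; nearly all actives have a fitted effect of over 55% in size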
Active calls of the source: *; ? = inconclusive; / = not tested or not shown; ! = not confirmed by another sample; [ ] = another dose, or the depositor's remark. Shown are actives, neighbours in structure and some others; about 7.9% of the full set was active somewhere. Unless noted, the call rests on the fitted dose curve; in most records, active means well fitted curve in the direction sought with a large enough effect; inconclusive means small, poorly fitted or top-dose-only effect, or another doubt; inactive means no such curve, though single readings can be large; an effect the other way counts as inactive or inconclusive.

SMILES	FMDV antiviral	HCV inh	HCMV antiviral	LASV entry inh	Marburg entry inh	HCV confirm	HCV host tox
O=C(O)c1ccccc1-c1ccc([N+](=O)[O-])cc1Cl	-21%	/	-13	/	/	/	/
COCCCNC(=O)c1c(NC(=O)Cc2coc3cc(C)cc(C)c23)sc2c1CCCC2	12%	/	0	-5%[46.1 µM]	-15%[46.1 µM]	/	/
COc1ccc(-c2nc3sc(CCNC(=O)C(=O)Nc4ccc(C)c(C)c4)c(C)n3n2)cc1	18%	/	-5	-5%[46.1 µM]	/	/	/
COCCN(C(=O)COC(=O)/C=C/c1ccc(OC)c(OC)c1)c1c(N)n(Cc2ccccc2)c(=O)[nH]c1=O	4%	?	-29	23%	18%	?	27%
COC(=O)C1=C(C)NC(=O)NC1c1ccc(-c2ccccc2Cl)o1 (stereo not drawn)	?	?	-22	-13%	-9%[46.1 µM]	22µM*	2%
Cc1cc(/C=N/NC(=O)c2ccccc2F)c(C)n1-c1ccccc1	26%	7.9µM*	?	/	/	?	-22%
CCOc1ccc(-n2ccnc(SCC(=O)NCc3cccc(OC)c3)c2=O)cc1	9%	?	-34	12%	-52%	/	/
Cc1ccccc1Oc1nc(-c2ccccn2)nc2ccccc12	-9%	7.9µM*	-99*	?	?	11µM*	?
O=C(O)c1ccc(CNCc2cccc(OCc3ccc(F)cc3)c2)cc1	-7%	15%	?	0%[46.1 µM]	11%[46.1 µM]	/	/
C/C=C(/C)C(=O)OC1C(OC(C)=O)[C@@]2(CO)C(O)C[C@@]3(C)C(=CCC4[C@@]5(C)CCC(OC6OC(C(=O)O)[C@@H](O[C@@H]7OC(CO)C(O)C(O)C7O)C(O)[C@H]6O[C@@H]6OC(CO)C(O)C(O)C6O)[C@](C)(CO)C5CC[C@@]43C)C2CC1(C)C (stereo partly drawn)	-9%	/	/	/	/	/	/
CCn1cc(/C=C/c2cc[n+](C)cc2)c2ccccc21	-22%	2.5µM*	-97*	/	/	1.8µM*	4µM*
COC(=O)c1cc(C(=O)c2ccc(Cl)cc2)n2c(=O)/c(=C\N(C)C)sc12	-17%	2.8µM*	-17	-15%[46.1 µM]	-9%[46.1 µM]	7.9µM*	-45%
COc1cc2sc(C)nc2c2sccc12	-14%	2.2µM*	11	1%	3%	25µM*	43%
COc1ccc(CC(=O)NCc2nc3cccnc3n2Cc2ccc(C)cc2)cc1	0%	/	?	4%[46.1 µM]	/	/	/
Cc1ccc(N(Cc2cccs2)C(=O)c2ccccc2[N+](=O)[O-])cc1	-17%	/	?	3%[46.1 µM]	-2%[46.1 µM]	/	/
O=C(COc1cccc2ccccc12)N/N=C/c1ccc(Sc2nc3ccccc3s2)o1	-9%	?	66	-28%	-30%	/	/
Cc1ccc(C(=O)Nc2nc(-c3ccccn3)cs2)o1	28%	?	35	/	/	/	/
N#Cc1ccccc1Cn1c(SCC(=O)Nc2ccc(F)cc2)nc2ccccc21	-26%	/	-11	?	/	/	/
CCn1c(C(=O)N2CCC(C(=O)NCc3ccc(OC)cc3)CC2)cc2sccc21	-18%	-29%	/	?	-5%[46.1 µM]	/	/
O=C(C1CC1)N1CCc2cc(Br)cc(S(=O)(=O)N3CCCCCC3)c21	-8%	?	21	-1%	-30%	/	/
COc1ccccc1CC(=O)Nc1cc2oc3ccccc3c2cc1OC	/	4µM*	-8	4%	?	13µM*	22%
COc1ccccc1C(=O)N[C@@H]1c2ccccc2C2(CCN(Cc3cccnc3)CC2)[C@H]1O	-6%	/	/	/	/	/	/
O=C1C=CC(=O)c2c(O)c(Cl)c(Cl)c(O)c21	-11%	/	/	/	/	/	/
Cc1ccc(-n2nnnc2SCCNS(=O)(=O)c2ccccc2)cc1C	/	?	-19	-13%	?	14µM*	-17%
CCOC(=O)Nc1ccc(NCc2ccc(F)cc2)nc1N	0%	0.89µM*	-24	?	?	-23%	16%
SMILES	FMDV antiviral	HCV inh	HCMV antiviral	LASV entry inh	Marburg entry inh	HCV confirm	HCV host tox
CN1CCC2(CCN3CCc4c(oc5ccccc45)C3C2)N(C)C1=O (stereo not drawn)	/	/	/	-12%	?	/	/
COc1ccc(CCNC(=O)c2cc3c(=O)[nH]c4ccc(C)cc4c3s2)cc1OC	-17%	/	-6	-29%[46.1 µM]	0%[46.1 µM]	/	/
N=c1c(C(=O)NCc2ccco2)cc2c(=O)n3ccccc3nc2n1Cc1ccccc1	-2%	3.2µM*	21	-6%	?	3.5µM*	?
COc1ccc(C(=O)Nc2ccc3ccccc3c2)cc1	-50%	-11%	0	/	/	/	/
CCn1nc(/C=C/c2ccccc2)nc2c(=O)n(C)c(=O)nc1-2	2.5µM*	2.5µM*	-96*	7.9µM*	0.71µM*	5.6µM*	7µM*
COc1ccc(NC(=O)Nc2nnc(N(CC(C)C)CC(C)C)s2)c(OC)c1	-20%	/	-12	-25%[46.1 µM]	-29%[46.1 µM]	/	/
COc1ccc(C(=O)Nc2cc(OC)cc3cccnc23)cc1	16%	?	138	/	/	14µM*	4%
COc1cccc(N2CCN(C(=O)c3cccc(NC(=O)c4nsc5ccccc45)c3)CC2)c1	-25%	/	65	?	/	/	/
COc1ccc(NC(=O)c2cc(S(=O)(=O)N3CCCCC3)cn2C)cc1Cl	-6%	/	-6	-14%[46.1 µM]	/	/	/
COc1ccc(-c2ccc(SCC(=O)NCc3ccc4c(c3)OCO4)nn2)cc1OC	-26%	2.8µM*	30	?	?	-25%	-9%
O=C(NCc1ccc2c(c1)OCO2)C1CCN(C(=O)Nc2ccc(Cl)cc2)CC1	0%	?	63	7%	25%	13µM*	-1%
CCN(Cc1ccccc1)c1ccc(/C=N/NC(=O)c2cccc(S(=O)(=O)N3CCOCC3)c2)cc1	?	?	?	?	?	5.6µM*	-34%
COc1ccc(N=Nc2c(C)[nH]c3ccccc23)cc1	49%	7.1µM*	14	16%[46.1 µM]	?	20µM*	-6%
N#Cc1nc(Cc2ccccc2)oc1N1CCN(c2ccccc2)CC1	/	1%	-18	?	?	/	/
CN(C)S(=O)(=O)c1ccc(N2CCCC2)c(C(=O)Nc2nc3ccc(F)cc3s2)c1	35%	7.9µM*	14	-23%	?	?	-13%
CCCCc1nc2ccccc2n2c(-c3ccc(OC)cc3)c3c(=O)n(C)c(=O)n(C)c3c12	-27%	/	16	-24%[46.1 µM]	30%[46.1 µM]	/	/
O=C(Nc1cccc(C(F)(F)F)c1)C1CCN(S(=O)(=O)c2ccc(N3CCCC3=O)cc2)CC1	?	6.3µM*	-66*	/	/	8.9µM*	14µM*
CCN(CC)c1ccc(NC(=O)CCc2c(C)nc3ncnn3c2C)c(C)c1	0%	/	-3	0%[46.1 µM]	3%[46.1 µM]	/	/
O=C(CCl)Nc1ccc(-c2ccccc2)cc1	22µM*	3.2µM*	81	10µM*	?	6.3µM*	8.9µM*
CCOc1cc(/C=C/C(=O)Nc2ccc(C(=O)NCCN(CC)CC)cc2)ccc1OCC(C)C	?	3.2µM*	-114*	?	18µM*	16µM*	35µM*
